An excerpt weighted towards active compounds, which were near 1.6% of everything screened.
KCNQ2 pot: enhances the rat KCNQ2 potassium channel. O88943. CHO-K1 KCNQ2, FluxOR thallium flux fluorescence; stronger effect = higher value. B-score at 10 µM. 310,000 tested, 0.54% active;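 active means fluorescence ratio B-score at least 3 SD of library B-scores, with initial fluorescence B-score within 3 of them, cut at about 5.3 in these data; same plate scores as AID 2156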;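 further: B-score of peak minus minimum over baseline fluorescence ratio after K+ and Tl+ stimulus; positive B-score means potentiation of KCNQ2 with more thallium influx and brighter signal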
KCNQ2 block: inhibitors of rat KCNQ2 potassium channel; O88943; CHO-K1 KCNQ2, FluxOR thallium flux, 20 min; stronger effect = lower value; B-score at 10 µM; 310,000 tested, 1.1% active;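 active means fluorescence ratio B-score at most minus 3 library SDs, with starting brightness B-score within 2 library SDs, cut at about -5.5 in these data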
Kir21 conf inh: confirmation of mouse Kir2.1 potassium channel inhibitors; shares compounds with KCNQ2 pot; Kir2.1-expressing cells, FluxOR thallium flux fluorescence; stronger effect = lower value; Tl flux remaining, % of negative control (stronger effect = lower value), % at 10 µM; 2,300 tested, 41% active; AID 2032;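 active means Primary-screen hit whose thallium flux fell at least 3 control SD below untreated wells in both duplicates, with normal baseline fluorescence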;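 further: 0% = blank wells without stimulus and 100% = stimulated no-compound controls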
HEK293 Tl flux: alters thallium flux in parental HEK293 cells, Kir2.1 counter-screen | shares compounds with KCNQ2 pot | FluxOR thallium flux fluorescence; 0% = unstimulated blank wells | FluxOR signal as % of negative control (100 = no effect), % at 10 µM | 2,300 tested, 19% active;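 active means dye signal at least 3 control SD above or below untreated wells in both duplicates, raw fluorescence within 3, either direction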;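 further: percent is based on the flux ratio of peak minus minimum fluorescence over baseline F0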
CHO-K1 ctr: alters thallium flux in parental CHO-K1 cells, KCNQ2 counter-screen | shares compounds with KCNQ2 pot | FluxOR thallium flux fluorescence; zero = vehicle mean+3SD, 100% = vehicle-minus-blank window | activity increase over 3SD of controls, % at 10 µM | 1,200 tested, 43% active;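 active means signal rise of at least 3 SD above the untreated control mean, in both duplicate wells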;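 further: counter screen of KCNQ2 potentiator hits so any rise reflects channel-independent effects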
KCNQ1 sel pot: tests whether KCNQ2 potentiators also act on human KCNQ1; shares compounds with KCNQ2 pot; CHO KCNQ1 stable, FluxOR thallium flux fluorescence; beyond 3SD, as % of vehicle-control signal; activation over 3SD threshold, % at 10 µM; 1,200 tested, 28% active;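 active means fluorescence ratio rise of at least 3 SD of vehicle wells above their mean, in both replicate wells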;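 further: 0% = vehicle mean plus 3 SD and 100% = vehicle minus unstimulated blank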
KCNQ2 pot confirm: rat KCNQ2 channel potentiator confirmation | shares compounds with KCNQ2 pot | CHO-KCNQ2 cells, FluxOR thallium flux fluorescence | potentiation, less the hit threshold, % at 10 µM | 1,200 tested, 68% active;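 active means fluorescence ratio rising 3 SD or more over the vehicle control mean in both replicates, plus primary screen hit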;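 further: peak minus minimum thallium fluorescence divided by baseline after K/Tl stimulus; 0% = vehicle mean plus 3 SD and 100% = vehicle minus unstimulated blank difference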
Kir21 spec: tests whether KCNQ2 potentiators also affect mouse Kir2.1; HEK293 Kir2.1, FluxOR thallium flux fluorescence; AID 2345; 1,200 tested, 2% active; shares compounds with KCNQ2 pot; activity over 3SD threshold, % at 10 µM;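 active means fluorescence ratio rise of at least 3 SD above the vehicle-control mean, seen in both replicates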;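 further: 0% = vehicle mean plus 3 SD and 100% = vehicle minus no-stimulus blank window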
KCNQ2 W236L MoA: KCNQ2 potentiators acting on retigabine-insensitive rat KCNQ2 W236L mutant. CHO KCNQ2-W236L, automated patch clamp current. current increase over 3SD of negative controls (%), stronger effect = higher value, % at 25 µM. shares compounds with KCNQ2 pot. 940 tested, 10% active;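 active means current increase at least 3 SD of the untreated controls above them in both duplicate recordings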
Target sequence (O88943 whole entry W236L, looked up): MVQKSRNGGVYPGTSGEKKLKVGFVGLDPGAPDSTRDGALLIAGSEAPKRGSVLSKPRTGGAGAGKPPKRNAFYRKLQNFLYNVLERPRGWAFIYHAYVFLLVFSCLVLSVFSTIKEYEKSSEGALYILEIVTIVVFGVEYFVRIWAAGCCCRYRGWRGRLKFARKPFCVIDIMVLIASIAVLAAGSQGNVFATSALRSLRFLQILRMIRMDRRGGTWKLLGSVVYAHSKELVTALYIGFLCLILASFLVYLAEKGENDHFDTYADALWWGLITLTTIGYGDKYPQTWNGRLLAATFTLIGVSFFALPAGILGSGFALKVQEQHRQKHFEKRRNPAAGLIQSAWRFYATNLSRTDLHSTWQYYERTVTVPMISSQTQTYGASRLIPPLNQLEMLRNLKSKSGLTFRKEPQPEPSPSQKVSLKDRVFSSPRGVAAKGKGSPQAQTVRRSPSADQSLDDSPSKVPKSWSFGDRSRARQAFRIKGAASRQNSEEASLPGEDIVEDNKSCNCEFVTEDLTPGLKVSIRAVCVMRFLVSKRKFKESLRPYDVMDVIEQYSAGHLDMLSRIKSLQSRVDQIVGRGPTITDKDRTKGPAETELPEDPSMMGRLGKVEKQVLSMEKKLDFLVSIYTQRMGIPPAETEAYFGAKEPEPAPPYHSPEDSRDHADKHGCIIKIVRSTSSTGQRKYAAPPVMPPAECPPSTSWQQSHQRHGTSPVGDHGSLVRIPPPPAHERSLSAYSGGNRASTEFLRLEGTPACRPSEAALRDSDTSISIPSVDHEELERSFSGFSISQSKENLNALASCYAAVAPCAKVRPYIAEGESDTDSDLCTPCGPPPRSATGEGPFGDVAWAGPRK
Numbers without * were called inactive; i = inactive; . = not tested or not shown.

SMILES | KCNQ2 pot | KCNQ2 block | Kir21 conf inh | HEK293 Tl flux | others
COc1cccc(C(=O)NNC(=O)C(=O)Nc2cccc3ccccc23)c1 | 12.8* | i | i | i | CHO-K1 ctr=-10.0;KCNQ1 sel pot=8.8*;KCNQ2 pot confirm=-11.6;Kir21 spec=-26.8
CN(C)S(=O)(=O)Nc1cccc(NC(=O)CC23CC4CC(CC(C4)C2)C3)c1 | 7.85* | i | i | i | CHO-K1 ctr=7.1*;KCNQ1 sel pot=6.3*;KCNQ2 pot confirm=-6.8;Kir21 spec=-29.5;KCNQ2 W236L MoA=i
CN(CC(=O)Nc1cccc(F)c1)C(=O)c1cccc(S(=O)(=O)N2CC3(C)CC2CC(C)(C)C3)c1 (centres undefined) | 9.15* | i | i | i | CHO-K1 ctr=92.5*;KCNQ1 sel pot=16.5*;KCNQ2 pot confirm=1.7*;Kir21 spec=-26.6;KCNQ2 W236L MoA=i
COc1cc(Br)cc(Br)c1OCC(=O)N/N=C/c1c(C)n(C)n(-c2ccccc2)c1=O | 1.36 | i | . | .
OC(COCc1ccccc1)CN1CCc2ccccc2C1 (centres undefined) | 0.04 | i | . | .
OCCNCc1cccc(OCc2ccc(Cl)cc2)c1 | 0.57 | i | i | i
Nc1nc(C2CCCN2S(=O)(=O)c2ccc(Cl)cc2)cs1 (centres undefined) | 1.26 | i | 61.5%* | i
CCCCn1c(-c2ccccc2)cnc1SCC(=O)NCCc1ccc(OC)c(OC)c1 | . | i | 56.0%* | i
CC(C)(C)n1nc2c(c1NC(=O)c1cc3ccccc3o1)CS(=O)(=O)C2 | . | i | . | .
CC1=NN(c2ccc(Cl)c(C(=O)O)c2)C(=O)/C1=C\c1ccc(-c2ccc(C(=O)O)cc2)o1 | 1.6 | i | . | .
COc1ccc(CN(C)CC(O)COC(c2ccccc2)c2ccccc2)c(OC)c1OC (centres undefined) | . | i | 54.0%* | i
O=C(c1ccnc(Cl)c1)N1CCCC(N2CCN(c3ccccc3F)CC2)C1 (centres undefined) | . | i | . | .
CC(C)=CCC/C(C)=C/CCC(C)NCCN1CCNCC1 (centres undefined) | . | i | . | .
CCOC(=O)C(CCCOc1cccc(CC)c1)C(=O)OCC | . | i | . | .
O=C(CCN1CCc2ccccc21)c1ccc2c(c1)OCCO2 | 0.36 | i | . | .
COc1ccc(/C(C)=N/NS(=O)(=O)c2cc(C)ccc2C)c(OC)c1 | 2.98 | i | . | .
Cc1ccc(C(=O)CC(=O)c2ccccc2)cc1 | 1.34 | i | . | .
CCOC(=O)Cn1nc(C)c(NC(=O)c2ccc(Br)o2)c1C | . | i | . | .
O=C(C(Cc1ccccc1)n1cccc1)N1CCN(c2ccccc2)CC1 (centres undefined) | . | i | . | .
Cc1ccc(Nc2cc(C)nn2-c2nc(C)cc(=O)[nH]2)cc1 | 17.4* | i | i | 269.0%* | CHO-K1 ctr=59.7*;KCNQ1 sel pot=44.6*;KCNQ2 pot confirm=41.8*;Kir21 spec=-29.6;KCNQ2 W236L MoA=i
CCC(=O)N1CCc2cc(S(=O)(=O)NCCC(=O)N3CCN(c4cccc(C)c4)C(C)C3)ccc21 (centres undefined) | 2.3 | i | . | .
CN(Cc1ccccc1)C(=O)COc1ccccc1Cl | . | i | . | .
CCOc1ccc2nc(N(CCN(CC)CC)C(=O)c3cccc([N+](=O)[O-])c3)sc2c1 | 1.01 | i | . | .
CCCCC(=O)NS(=O)(=O)c1ccc(NS(C)(=O)=O)cc1 | 0.56 | i | . | .
COc1ccccc1C(CC(=O)Nc1ccc(Cl)cc1)c1ccc(OC(C)C)cc1 (centres undefined) | . | i | . | .
Cc1cccc(OCC(=O)NC(=S)Nc2ccccc2N2CCOCC2)c1C | . | i | . | .
Cc1ccc(SCCNC(=S)Nc2ccc(C)c(C)c2)cc1 | 10.4* | i | i | 72.5%* | CHO-K1 ctr=1.9*;KCNQ1 sel pot=15.9*;KCNQ2 pot confirm=-2.2;Kir21 spec=-31.8;KCNQ2 W236L MoA=i
O=C1CCc2cc(S(=O)(=O)Nc3ccccc3)cc3c2N1CC3 | 1.27 | i | . | .
CCOC(=O)N1CCN(C(=O)CSc2ccc3nnc(CCNC(=O)c4ccc(OC)cc4)n3n2)CC1 | . | i | . | .

Source: PubChem BioAssay (Johns Hopkins Ion Channel Center)
